These results are taken from ChEMBL document CHEMBL3988442, “University of Dundee, Small-Polar-MMV Screening Library” (2021).

In test [1] the target is T1, Aspartate--tRNA(Asp/Asn) ligase (Mycobacterium tuberculosis (strain ATCC 25618 / H37Rv)) (UniProt P9WFW3). Note: in the data most compounds retested in dose-response had high values.
T1 sequence (whole entry): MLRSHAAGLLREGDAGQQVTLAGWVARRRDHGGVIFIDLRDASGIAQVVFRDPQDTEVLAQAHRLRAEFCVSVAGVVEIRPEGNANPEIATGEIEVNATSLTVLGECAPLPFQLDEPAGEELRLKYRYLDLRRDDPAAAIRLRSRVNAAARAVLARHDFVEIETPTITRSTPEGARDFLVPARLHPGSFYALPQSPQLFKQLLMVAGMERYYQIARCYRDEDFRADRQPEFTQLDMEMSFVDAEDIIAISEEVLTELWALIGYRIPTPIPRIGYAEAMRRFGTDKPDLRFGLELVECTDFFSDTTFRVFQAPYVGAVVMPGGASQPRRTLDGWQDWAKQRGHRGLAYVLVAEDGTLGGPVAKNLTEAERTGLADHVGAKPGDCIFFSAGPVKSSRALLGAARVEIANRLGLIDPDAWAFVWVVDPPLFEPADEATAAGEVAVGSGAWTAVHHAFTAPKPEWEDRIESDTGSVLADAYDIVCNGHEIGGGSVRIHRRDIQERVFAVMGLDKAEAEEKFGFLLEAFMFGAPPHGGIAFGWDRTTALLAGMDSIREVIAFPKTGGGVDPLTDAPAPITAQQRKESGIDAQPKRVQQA
Briefly: Assay for Asp RNA synthetase-1 from Mycobacterium tuberculosis. More on the design: scale not given: direction of the effect not stated beside the values. Particulars: 30 µM. The format is functional.

The target of test [2] is Shiga toxin 2 (Escherichia coli O157:H7) (UniProt P09385+P09386). The experiment in a line: E. coli 0.157:H7 Shiga Toxin SOP - stx2 screening assay. More on the design: scale not given: direction of the effect not stated beside the values. To be noted: 30 µM. The format is functional.

The structures appear in SMILES notation.

On to `Cc1cccc(CN2C[C@@H]3COC[C@]3(COc3ccc(C#N)cn3)C2)n1`, for which the values for the Percent Effect in test [1] and in test [2] were -4.33% and -13.9%, respectively.

In the case of `O=C1[C@@H]2CCN(Cc3ccoc3)C[C@@H]2OCCN1c1ccccc1`, the Percent Effect in test [1] is -0.779%; in test [2] it was 4.03%.

Consider `Cc1cnn(CCNCc2ccccc2OCc2cccnc2)c1`, for which the Percent Effect is 4.5% in test [1] and -8.49% in test [2].

For `CN(C)CCNC(=O)c1cc(-c2cnc(N3CCCC3)nc2)cn1C`, the Percent Effect was -0.309% in test [1] and -17.7% in test [2].

For `N#Cc1ccnc(N2CCN(C(=O)NC3CCS(=O)(=O)C3)CC2)c1` (configuration not stated), the Percent Effect in test [1] is -2.74%; in test [2], 8.29%.

As to `CN(Cc1ccc(F)cc1)CC1(O)CCN(C(=O)c2ccccc2)C1` (configuration not stated), the Percent Effect was 3.23% in test [1] and -6.1% in test [2].

With `Cc1cc(CN2CCN(C(=O)NCc3ccc(C)s3)CC2)no1`, the Percent Effect in test [1] was -8.25%; in test [2], 0.0703%.

In the case of `Cc1csc(N2CCCN(C(=O)C(C(C)C)n3cncn3)CC2)n1` (configuration not stated), the Percent Effect was -2.24% in test [1] and 15.4% in test [2].

Regarding `N#Cc1ccc(C(=O)N2CC[C@H]3[C@@H]2CCC(=O)N3c2cccnc2)cc1`, the Percent Effect in test [1] was 2.4%; in test [2], -9.02%.

`CN1CC(=O)N(c2cccc(F)c2)CC12CCNC2` (configuration not stated): the Percent Effect in test [1] is -4.35%; in test [2], -4.44%.

In the case of `CC(C)(C)c1cn2nc(N3CCCC3Cn3cncn3)sc2n1` (configuration not stated), the Percent Effect in test [1] is -3.59%; in test [2], -12.7%.

In the case of `O=C(O)c1nnn(-c2ccc(OC(F)(F)F)cc2)c1-c1ccncc1`, the Percent Effect in test [1] is 4.91%; in test [2], -8.85%.

Regarding `Cc1ccc(C(=O)NS(=O)(=O)c2ccccc2C)c(=O)[nH]1`, the figures for the Percent Effect in test [1] and in test [2] were -0.991% and 10.2%, respectively.

On to `CC(C1CC1)N(C)C(=O)c1cnc(-c2ccc3c(c2)OCO3)s1` (configuration not stated), for which the Percent Effect in test [1] is 3.36%; in test [2], -42.7%.

As for `Cn1cccc1CN1CCC2(CCCN(C(=O)c3cnccn3)C2)C1` (configuration not stated), the Percent Effect is 11.1% in test [1] and -9.19% in test [2].

As to `CCCC(C)CN1CCC(n2cc(CCCO)nn2)CC1` (configuration not stated), the values for the Percent Effect in test [1] and in test [2] were 1.56% and -23.7%, respectively.
